Assay outcomes deposited in PubChem BioAssay by National Center for Advancing Translational Sciences (NCATS).
Most compounds without a hit are left out; they make up all but 8% or so of the library.
HT1080 IDH1KD tx: kills HT-1080 cells with IDH1 knockdown; Potency, µM (highest dose often 46.1 µM), most hits filed as cytotoxic; 360,000 compounds, 2% hits; HT-1080 IDH1 knockdown viability, ATP luminescence, 48 h
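Cytotoxicity counter-line: IDH1KD HT-1080, 48 h, CellTiter-Glo. Curves classed by r2, magnitude and activity.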
KB-3-1 tox: kills parental KB-3-1 adenocarcinoma cells | KB-3-1 viability, CellTiter-Glo ATP luminescence, 72 h | Potency, µM (doses to about 46.1 µM), usual class: cytotoxic | 400,000 compounds, 1.4% hits; also: nearly all actives have a fitted effect of over 60% in size
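Multi-concentration cytotoxicity screen in KB-3-1 cells grown in DMEM lacking phenol red with 10% FBS. After 72 h at 37 °C with compound, ATP-dependent luminescence was recorded.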
SW480 rerep: induces DNA re-replication in SW480 colon adenocarcinoma cells; SW480 DNA re-replication, Hoechst DNA content imaging, 48 h; Potency, µM (doses to about 46.1 µM), hits mostly activators; 340,000 compounds, 1.8% hits; AID 624297; also: nearly all actives have a fitted effect of over 55% in size
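250 cells/well; 23 nL cpd via pin tool; 48 hr, 37 C, 5% CO2; Hoechst 40 min; imager read of total nuclear intensity, ex 405/em 500-530 nm.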
HT1080NT lethal: kills 2HG-producing HT-1080-NT fibrosarcoma cells | HT-1080-NT fibrosarcoma viability, CellTiter-Glo ATP luminescence, 48 h | Potency, µM (doses to about 46.1 µM), usual class: cytotoxic | 360,000 compounds, 1.6% hits;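 also: NT is the 2HG producing partner of a matched IDH1 knockdown line; nearly all actives have a fitted effect of over 55% in size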
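Read-out is CellTiter-Glo luminescence after 10 minutes at room temperature, following 48 hours' compound treatment of HT-1080-NT cells (750 cells/well, RPMI, 5% FBS, 37 degrees C).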
KB-V1 MDR tox: KB-V1 MDR subline cytotoxicity. KB-V1 MDR cells viability, CellTiter-Glo, 72 h. Potency, µM (titrated, usually from 46.1 µM), actives largely listed as cytotoxic. AID 1347076. 400,000 compounds, 3.4% hits; also: nearly all actives have a fitted effect of over 60% in size
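qHTS viability screen in drug-selected KB-V1 MDR cells: 72 h compound treatment at 37 degrees C, ATP luminescence end point.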
MCF10A rerep: induces DNA re-replication in MCF 10a normal breast cells; MCF 10A DNA re-replication, Hoechst nuclear intensity, 48 h; Potency, µM (doses to about 46.1 µM), most hits filed as activators; 350,000 compounds, 2.9% hits; AID 624296; also: nearly all actives have a fitted effect of over 50% in size
A number is an active result; i = inactive; ? = inconclusive; nt = no result shown; ! = not confirmed by another sample; [ ] = dose if it differs, or a comment. Calls follow the shape of the dose curve; as a rule, active = well fitted curve in the direction sought with a large enough effect; inconclusive = small, poorly fitted or top-dose-only effect, or another doubt; inactive = no such curve, though single readings can be large; an effect the other way counts as inactive or inconclusive.

SMILES | HT1080 IDH1KD tx | KB-3-1 tox | SW480 rerep | HT1080NT lethal | KB-V1 MDR tox | MCF10A rerep
CCCNC(=O)NNC(=O)c1cc(-c2ccc3c(c2)OCO3)nc2ccccc12 | i | i | ? | i | i | i
C=CC[n+]1c(-c2ccc(OC)c(OC)c2)csc1NNC(=O)Nc1ccccc1 | 16µM | ? | i | ? | 18µM | i
COc1ccc(-c2cc3ccccc3c(=O)o2)cc1 | i | i | nt | i | ? | nt
COc1ccc(-c2noc(N3CCN(c4ccc(C)cc4)C(C)C3)n2)cc1OC (stereo not drawn) | nt | i | nt | nt | ? | nt
CCCCCCCCCCCC[n+]1ccc(/C=C/c2c[nH]c3ccccc23)c2ccccc21 | nt | ? | nt | nt | i | nt
Nc1c(C(=O)NC23CC4CC(CC(C4)C2)C3)sc2nc3c(c(C(F)(F)F)c12)CCC3 | i | i | ? | i | ? | 1.6µM
O=C(CCN1CCCCC1)c1ccccc1 | i | i | ? | i | i | ?
O=C(Nc1cc(C(F)(F)F)ccc1N1CCOCC1)c1cccc(S(=O)(=O)N2CCOCC2)c1 | i | i | nt | i | i | nt
COc1cc(C(N)=O)cc(Br)c1OCc1ccccc1 | i | i | i | i | ? | i
COc1cccc(SCc2noc(C(=O)NC(C)C)c2C(=O)NC(C)C)c1 | i | i | i | i | i | i
CCOC(=O)C1CCCN(c2nnnn2-c2ccccc2)C1 (stereo not drawn) | i | i | i | i | i | i
O=C(Nc1cccc(C(F)(F)F)c1)C1CCCN(S(=O)(=O)c2cccc3nsnc23)C1 (stereo not drawn) | nt | i | nt | nt | i | nt
Cc1ccnc(NC(c2cccnc2)c2ccc3cccnc3c2O)c1 (stereo not drawn) | ? | i | 3.3µM | ? | ? | ?
Cc1ccsc1/C=N\NC(=O)Cn1nnc2ccccc21 | ? | ? | 18.4µM | i | ? | ?
COc1ccc2c(c1)N(C)/C(=C/c1cccc[n+]1C)S2 | 13µM | 1.6µM | i | ? | i | i
CCOc1ccccc1Nc1nnc(SCc2nnc(-c3cc(OC)c(OC)c(OC)c3)o2)s1 | i | i | i | i | ? | ?
CCOCCCn1c(SCC(=O)Nc2ccccc2OC)nc2c(oc3ccccc32)c1=O | nt | i | nt | nt | i | nt
CC(=O)Nc1ccc(NC(=O)CSc2nc3c([nH]c4ccccc43)c(=O)n2-c2ccccc2F)cc1 | ? | ? | i | i | i | i
CCCCn1c(N)c(N(CCOC)C(=O)c2cc3c(s2)CCC3)c(=O)[nH]c1=O | i | i | i | i | i | i
CCc1ccc(/C=C2\Oc3cc(OC(=O)N4CCOCC4)ccc3C2=O)cc1 | i | ? | i | i | 21µM | ?
CSc1nc(-c2ccccc2)c(-c2ccccc2)[nH]1 | i | ? | ? | i | 12µM | ?
COc1ccc(C(=O)Nc2c(C)ccc3nsnc23)cc1[N+](=O)[O-] | i | i | i | i | 15µM | i
CCc1nc2ccc(C(=O)N(C)CCCN(C)C)cn2c1N(C)Cc1cc2ccccc2s1 | 16µM | i | nt | 18µM | i | nt
Cn1c(=O)cc(OCCCC(=O)N2CCN(c3ccccc3)CC2)c2ccccc21 | i | i | i | i | ? | 9.2µM
COc1ccccc1-c1cc(SC)c(C#N)c(=O)o1 | i | i | 18µM | i | i | 7.3µM
SMILES | HT1080 IDH1KD tx | KB-3-1 tox | SW480 rerep | HT1080NT lethal | KB-V1 MDR tox | MCF10A rerep
CN(C)S(=O)(=O)c1cccc(NC(=O)c2cccc(S(=O)(=O)N3CCc4ccccc43)c2)c1 | ? | ? | i | ? | i | i
CCOC(=O)C(=NC(C)(C)C)NNc1cc(Cl)ccc1Cl | i | i | i | i | i | ?
COc1ccc(O)c(C(=O)c2cc(SCC(=O)O)c3nc4sc5c(c4c(=O)n3c2)CCCC5)c1 | i | i | i | i | i | i
CC1CCCN(S(=O)(=O)c2ccc(C(=O)Nc3nnc(-c4ccccc4Cl)o3)cc2)C1 (stereo not drawn) | ? | 7.3µM | ? | i | ? | ?
O=C(Nc1cccc(NC(=O)c2cc([N+](=O)[O-])ccc2Cl)n1)c1cc([N+](=O)[O-])ccc1Cl | 11.6µM | 18.4µM | ? | ? | 14.6µM | 6.51µM
COc1ccc(Cn2c(C)c(C)c(C#N)c2NC(=O)Nc2ccc(Cl)cc2)cc1 | i | i | i | i | i | i
